Rows were chosen to be rich in hits. Some 3% of all compounds tested hit in one or more screens of this group.
Rv3671c protease: Rv3671c serine protease inhibitors, primary screen, biochemical, fluorescence polarization, M. tuberculosis H37Rv; P9WHR9; inhibition, % at 5.96 µM; hit rate 0.048% among 320,000; AID 2606, 2010; in the data active = inhibition above about 38%;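 also: extracellular domain of Rv3671c used as enzyme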
Target sequence (P9WHR9 whole entry, looked up, the tested form may be a part): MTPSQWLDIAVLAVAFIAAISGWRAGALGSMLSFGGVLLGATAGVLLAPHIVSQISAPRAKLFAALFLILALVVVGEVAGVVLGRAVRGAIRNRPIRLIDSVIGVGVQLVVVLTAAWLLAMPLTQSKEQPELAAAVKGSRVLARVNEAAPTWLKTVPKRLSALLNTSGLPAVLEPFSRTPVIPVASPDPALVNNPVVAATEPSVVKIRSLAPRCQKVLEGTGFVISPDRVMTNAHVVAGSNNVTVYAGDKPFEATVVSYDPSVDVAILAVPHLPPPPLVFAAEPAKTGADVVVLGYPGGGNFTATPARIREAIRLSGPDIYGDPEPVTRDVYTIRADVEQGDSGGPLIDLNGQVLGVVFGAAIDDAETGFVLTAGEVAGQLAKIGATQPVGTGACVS
FadD28 FP inh: inhibitors of FadD28 bisubstrate probe binding, primary screen, biochemical, fluorescence polarization, single point | Mycobacterium tuberculosis FadD28 fatty-acid-AMP ligase | inhibition, % at 12.5 µM | hit rate 0.22% among 360,000 | AID 588549, 2011; in the data active = inhibition above about 8.5%, passing the limit was not always enough
GDH-TPI inh: GDH-TPI coupling enzyme inhibitors, primary screen, artefact control for M. tuberculosis FBA inhibitor project, biochemical, absorbance, full deck. GDH-TPI coupled enzyme counterscreen, NADH absorbance. inhibition, % at 4.8 µM. hit rate 1.2% among 360,000. AID 588335, 2011; in the data active = inhibition above about 30%
FBA Mtb inh: Mtb FBA enzyme inhibitors, primary screen, biochemical, fluorescence, strain H37Rv; Fructose-bisphosphate aldolase (Mycobacterium tuberculosis (strain ATCC 25618 / H37Rv)), …; purified M. tuberculosis FBA, fluorescence read-out; inhibition, % at 1 µM; hit rate 2.3% among 360,000; AID 588726, 2011; in the data active = inhibition above about 27%
Target sequence (P9WQA3 whole entry, looked up): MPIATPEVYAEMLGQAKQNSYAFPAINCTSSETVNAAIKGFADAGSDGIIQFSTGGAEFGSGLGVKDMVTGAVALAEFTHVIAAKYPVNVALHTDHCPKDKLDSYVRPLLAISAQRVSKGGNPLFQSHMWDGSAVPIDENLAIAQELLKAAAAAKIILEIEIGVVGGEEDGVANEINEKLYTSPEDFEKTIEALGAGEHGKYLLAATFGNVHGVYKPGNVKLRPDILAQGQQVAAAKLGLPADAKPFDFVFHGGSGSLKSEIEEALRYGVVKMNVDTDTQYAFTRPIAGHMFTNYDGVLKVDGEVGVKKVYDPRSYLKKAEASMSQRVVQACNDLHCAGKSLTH
Mtb BioA inh: M. tuberculosis BioA enzyme inhibitors, primary screen, biochemical, plate reader, single point, HTS; 7,8-diaminopelargonic acid synthase BioA (Mycobacterium tuberculosis); purified M. tuberculosis BioA enzyme; inhibition, % at 9.99 µM; hit rate 0.096% among 360,000; AID 602481, 2012; in the data active = inhibition above about 40%
Each line names hits and unclear results; the compound was inactive in the other large screens.

Cc1ccc(S(=O)(=O)c2nnn3c2nc(NCCCN2CCCC2=O)c2ccccc23)cc1C	FBA Mtb inh 31
Cc1cc(=O)oc2c(C(=O)/C=C\c3cccs3)c(O)ccc12	GDH-TPI inh 42.1 (no result: Mtb BioA inh)
O=C(COC(=O)c1ccco1)Nc1nc2ccc([N+](=O)[O-])cc2s1	GDH-TPI inh 33.8
O=[N+]([O-])c1cccc(/C=C/c2nc[nH]c2[N+](=O)[O-])c1	GDH-TPI inh 42
O=C(Nc1ccc(-c2nc3cccnc3s2)cc1)C1CCCO1 (stereo unspecified)	GDH-TPI inh 33.2, FBA Mtb inh active
Oc1oc(-c2ccccc2)nc1C=Nc1ccccc1	none (no result: Mtb BioA inh)
C[C@@H](NC(=O)C[C@H]1C=C[C@H](NC(=O)C2CC2)[C@H](CO)O1)c1ccccc1	none (no result: Rv3671c protease, FadD28 FP inh, GDH-TPI inh, FBA Mtb inh)
CCOc1cc(CN2CCN(c3ccc(C(C)=O)cc3)CC2)ccc1OC	GDH-TPI inh 38.4
O=C(C[C@H]1CC[C@@H](NS(=O)(=O)c2ccc(F)cc2)[C@@H](CO)O1)NCCN1CCCCC1	none (no result: Rv3671c protease, FadD28 FP inh, GDH-TPI inh, FBA Mtb inh)
Cc1cc(OCC(=O)NCc2cccnc2)c2c(C)c(Cc3ccccc3)c(=O)oc2c1	none
Cc1cc(C)n2nc(SCc3ccccc3F)nc2n1	FBA Mtb inh active
CC(C)NC(=O)N[C@H]1CC[C@H](CC(=O)O)O[C@H]1CO	none (no result: Rv3671c protease, FadD28 FP inh, GDH-TPI inh, FBA Mtb inh)
O=C(N/N=C/c1cccc([N+](=O)[O-])c1)c1cnccn1	none
Oc1ccc(/C=N/NC(=S)Nc2cccnc2)cc1O	GDH-TPI inh 34 (no result: Mtb BioA inh)
O=C(Cn1ccc2ccccc2c1=O)N1CCN(Cc2ccc3c(c2)OCO3)CC1	none
CCCC#Cc1ccc2c(c1)O[C@@H](CN(C)C(=O)NC(C)C)[C@H](C)CN([C@H](C)CO)S2(=O)=O	none (no result: Rv3671c protease, FadD28 FP inh, GDH-TPI inh, FBA Mtb inh)
COc1ccc(Cc2nnc3n2N=C(c2cc4ccccc4o2)CS3)cc1OC	GDH-TPI inh 41
Cc1cc(C)c2c(n1)nn1c(NCCCN(C)C)cc(C)nc21	FBA Mtb inh active
Cc1nc2ccc(S(=O)(=O)Nc3ccc(-c4nc5cccnc5s4)cc3)cc2s1	FBA Mtb inh active
CC(C)(c1cc(Br)c(O)c(Br)c1)c1cc(Br)c(O)c(Br)c1	FadD28 FP inh 20
CNc1oc(-c2cccc3ccccc23)nc1C#N	FBA Mtb inh active
CCc1noc(C)c1C(=O)Nc1cc(S(=O)(=O)N2CCOCC2)ccc1OC(C)C	FadD28 FP inh 16.2
C[C@@H]1CN([C@H](C)CO)S(=O)(=O)c2ccc(C#C[C@@H](C)O)cc2O[C@@H]1CN(C)C(=O)Nc1ccccc1	none (no result: Rv3671c protease, FadD28 FP inh, GDH-TPI inh, FBA Mtb inh)
COc1cc(/C=N/NC(=S)NC2CC3CC2C2C=CCC32)ccc1O (stereo unspecified)	GDH-TPI inh 37 (no result: Mtb BioA inh)
O=C(O)CSC(C(=O)Nc1ccc(C(F)(F)F)cc1)c1ccccc1 (stereo unspecified)	FadD28 FP inh 10
COc1ccc(CCNc2oc(-c3ccc(OC)c(OC)c3)nc2P(=O)(OC)OC)cc1OC	FBA Mtb inh 165 (no result: Mtb BioA inh)
COc1ccc(N/N=C(/C#N)S(=O)(=O)c2nsc(C)c2C#N)cc1	GDH-TPI inh 37.9
COCC(=O)Nc1ccc2c(c1)OC[C@@H](C)N(C(=O)Cc1cccnc1)C[C@H](C)[C@@H](OC)CN(C)C2=O	none (no result: Rv3671c protease, FadD28 FP inh, GDH-TPI inh, FBA Mtb inh)
COc1ccccc1NC(=O)Nc1nnc(-c2ccco2)s1	none (no result: FadD28 FP inh, GDH-TPI inh, FBA Mtb inh, Mtb BioA inh)
O=C(N/N=C/c1ccc(Br)o1)c1ccc2c(c1)OCCO2	GDH-TPI inh 41.4 (no result: Mtb BioA inh)
O=C(C[C@H]1C[C@@H]2c3cc(NC(=O)CC4CC4)ccc3O[C@@H]2[C@@H](CO)O1)NCc1ccncc1	none (no result: Rv3671c protease, FadD28 FP inh, GDH-TPI inh, FBA Mtb inh)
O=C(C[C@H]1C=C[C@@H](NC(=O)Nc2ccc(F)cc2)[C@H](CO)O1)NCCN1CCCC1	none (no result: Rv3671c protease, FadD28 FP inh, GDH-TPI inh, FBA Mtb inh)
C[C@H](CO)N1C[C@H](C)[C@@H](CN(C)Cc2ccc3c(c2)OCO3)OCCCC[C@H](C)Oc2ccc(NC(=O)NC3CCCCC3)cc2C1=O	none (no result: Rv3671c protease, FadD28 FP inh, GDH-TPI inh, FBA Mtb inh)
CCOC(=O)C1=NN(c2ccccc2)C2C(=O)N(c3ccccc3OC)C(=O)C12 (stereo unspecified)	GDH-TPI inh 37.9
CNC(=O)c1cc2cc(OC)ccc2n1CCN(Cc1ccccc1)Cc1ccccc1	none
CC=Cc1ccc2n(c1=O)C[C@H]1[C@H](CO)[C@@H](C(=O)N3CCc4ccccc4C3)N[C@@H]21 (mixture of isomers)	none (no result: Rv3671c protease, FadD28 FP inh, GDH-TPI inh, FBA Mtb inh)
C[C@H](CO)N1C[C@H](C)[C@H](CN(C)CC2CCCCC2)OCCCC[C@H](C)Oc2ccc(NC(=O)C3CCCCC3)cc2C1=O	none (no result: Rv3671c protease, FadD28 FP inh, GDH-TPI inh, FBA Mtb inh)
O=C(C[C@H]1CC[C@H]2[C@@H](COC[C@@H](O)CN2Cc2ccccc2)O1)N1CCOCC1	none (no result: Rv3671c protease, FadD28 FP inh, GDH-TPI inh, FBA Mtb inh)
Oc1cccc(-c2nc3ccccc3s2)c1	none
CC(C)c1cccc(-c2ccc3c(c2)S(=O)(=O)c2cccc(C(=O)O)c2C3=O)c1	GDH-TPI inh 31.0
CC(C)(C)n1nnnc1C(c1cc2cc3c(cc2[nH]c1=O)OCCO3)N1CCSCC1 (stereo unspecified)	FBA Mtb inh 34 (no result: Mtb BioA inh)
Cc1cc(OC(C)C(=O)NCCc2c[nH]c3ccccc23)c2c(C)cc(=O)oc2c1 (stereo unspecified)	none
COc1ccc(OC)c(CCNC(=O)c2ccc3c(c2)N(Cc2ccc(F)cc2)CCS3)c1	none
C[C@H](O)C#Cc1cnc2c(c1)C(=O)N([C@@H](C)CO)C[C@@H](C)[C@@H](CN(C)C(=O)Cc1ccncc1)O2	none (no result: Rv3671c protease, FadD28 FP inh, GDH-TPI inh, FBA Mtb inh)
Clc1ccc(-c2ccc(C=Nc3ccc(N4CCOCC4)cc3)o2)cc1	GDH-TPI inh 32
N#Cc1nc(-c2ccc(OCc3ccccc3)cc2)oc1NCCCn1ccnc1	none
COCCNC(=O)c1ccc2c3n(nc2c1)-c1ccc(C)cc1CO3	FBA Mtb inh 49
COC(=O)C(=N/Nc1ccccc1C(=O)OC)/C(C)=N/O	GDH-TPI inh 44
CN1CCN(c2c(F)cc3c(=O)c(C(=O)O)cn4c3c2OCN4C)CC1	none (no result: Mtb BioA inh)
CC(=O)[C@]12O[C@]3(COC[C@H](c4ccccc4)N3C1=O)[C@@H]1C(=O)N(C)C(=O)[C@@H]12	none (no result: Rv3671c protease, FadD28 FP inh, GDH-TPI inh, FBA Mtb inh)
CCc1cccc2c(C(=O)COC(=O)c3cccc(S(=O)(=O)N(C)C4CCCCC4)c3)c[nH]c12	FadD28 FP inh 22 (no result: Mtb BioA inh)
Cc1noc(C)c1NC(=O)NCC[C@H]1CC[C@@H](NC(=O)c2ccccc2)[C@H](CO)O1	none (no result: Rv3671c protease, FadD28 FP inh, GDH-TPI inh, FBA Mtb inh)
O=S(=O)(Nc1ccc(-c2nc3cccnc3s2)cc1)c1ccccc1F	GDH-TPI inh 62.5, FBA Mtb inh active
CC(/C=N/NC(=O)c1ccc(Br)cc1)=C\c1ccccc1	none
COc1cccc(CNC(=O)C2CCCN(S(=O)(=O)c3c(C)noc3/C=C/N(C)C)C2)c1 (stereo unspecified)	GDH-TPI inh 33.8
NS(=O)(=O)c1ccc(N2N=C(c3ccccc3)CC2c2ccc(Br)cc2)cc1 (stereo unspecified)	FBA Mtb inh 187 (no result: Rv3671c protease)
C/C=C/c1ccc2c(c1)O[C@H](CN(C)C(=O)C1CC1)[C@@H](C)CN([C@@H](C)CO)S2(=O)=O	none (no result: Rv3671c protease, FadD28 FP inh, GDH-TPI inh, FBA Mtb inh)
Cc1ccnc2ccc(-c3nc4ccccc4o3)cc12	FBA Mtb inh 76
COc1ccc(CCC(=O)NCc2cccc(C(F)(F)F)c2)cc1	none (no result: FadD28 FP inh)

Source: PubChem BioAssay
